Most compounds without a hit are left out; they make up all but 2.4% or so of the library.
Yeast superoxide: yeast age-related superoxide inhibition as caloric restriction mimetic; hit rate 0.18% among 330,000; S. cerevisiae aged cells, superoxide DHE fluorescence; hits give low values; superoxide response (% of plate mean), % at 10 µM;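 active = superoxide response under a set limit, about three screen SD below normal, cut at about 65% in these data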;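 also: yeast aged for seven days with compound at 30 °C before DHE staining; 100% = average MFI of all compound-treated wells on the plate with controls excluded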
PfG6PD inh: PfG6PD (Plasmodium falciparum) enzyme inhibition; PfGluPho enzyme, NADPH resazurin-diaphorase fluorescence; inhibition, % at 20 µM; hit rate 0.78% among 350,000;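 active = inhibition reaching at least a set limit at 20 µM in the primary screen, cut at about 59% in these data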;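 also: 0% = DMSO wells with substrate and 100% = DMSO wells lacking glucose-6-phosphate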
APOBEC3G inh: blocks human APOBEC3G single-stranded DNA deamination | Q9HC16 | recombinant A3G, ssDNA deamination FAM/TAMRA fluorescence | inhibition, % at 20 µM | hit rate 0.28% among 330,000;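 active = inhibition of at least 40% at 20 µM, with no more than 30% in the related APOBEC3A deaminase screen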;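 also: plate controls were DMSO wells with A3G for no effect and wells lacking A3G enzyme for full effect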
Target sequence (Q9HC16 whole entry, looked up): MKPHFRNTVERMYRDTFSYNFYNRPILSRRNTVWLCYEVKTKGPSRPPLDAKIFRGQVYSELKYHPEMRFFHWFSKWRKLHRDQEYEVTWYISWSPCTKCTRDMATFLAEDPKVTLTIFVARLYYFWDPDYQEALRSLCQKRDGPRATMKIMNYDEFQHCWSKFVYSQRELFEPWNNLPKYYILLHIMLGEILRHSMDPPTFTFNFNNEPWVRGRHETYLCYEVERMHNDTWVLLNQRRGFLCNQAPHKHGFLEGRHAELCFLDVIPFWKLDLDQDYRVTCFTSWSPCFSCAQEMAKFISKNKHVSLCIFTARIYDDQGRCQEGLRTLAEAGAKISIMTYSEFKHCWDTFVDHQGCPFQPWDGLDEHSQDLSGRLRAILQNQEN
M18AAP inhibitor: blocks P. falciparum M18 aspartyl aminopeptidase. recombinant PfM18AAP, H-Glu-NHMec fluorogenic cleavage. inhibition, % at 7.35 µM. hit rate 1.2% among 290,000. AID 1822;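 active = inhibition above the campaign mean inhibition over all tested compounds plus 3 SD, cut at about 28% in these data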;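 also: 0% = plate median of test compound wells and 100% = 2 mM ZnCl2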
A3A deaminase: blocks human APOBEC3A ssDNA deamination; recombinant A3A, FAM/TAMRA ssDNA deamination fluorescence; AID 493011; P31941; hit rate 0.41% among 330,000; inhibition, % at 20 µM;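 active = at least 40% inhibition at 20 µM here, with at most 30% in a related deaminase screen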;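 also: plate controls were A3A with DMSO for no effect and wells lacking A3A enzyme for full effect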
Target sequence (P31941 whole entry, looked up): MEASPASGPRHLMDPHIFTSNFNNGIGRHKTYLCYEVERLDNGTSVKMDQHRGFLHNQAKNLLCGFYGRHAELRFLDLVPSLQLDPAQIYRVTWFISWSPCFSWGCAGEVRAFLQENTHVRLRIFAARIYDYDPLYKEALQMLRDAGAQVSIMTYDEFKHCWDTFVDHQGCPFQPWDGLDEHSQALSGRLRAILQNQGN
CR mimetic CP: confirmation of caloric restriction mimetics inhibiting yeast age-related superoxide | shares compounds with Yeast superoxide | S. cerevisiae aging, superoxide DHE fluorescence; hits give low values | superoxide response (% of plate), % at 10 µM | hit rate 1% among 850 | AID 434994;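 active = superoxide signal below 65% of the plate average of sample wells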;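 also: cells aged with compound for 7 days at 30 degrees C before staining; 100% equals mean DHE fluorescence of all compound wells on the plate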
DHE counter: DHE fluorescence interference, counter-screen artifact. shares compounds with Yeast superoxide. S. cerevisiae BY4741, flow cytometry; hits give low values. fluorescence response, % at 10 µM. 850 tested, under 10 active. AID 435000;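 active = fluorescence response below 15%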;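 also: percent of the mean fluorescence averaged over all compound wells on the plate; lower means stronger quenching of DHE signal or ROS scavenging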
Numbers without * were called inactive; x = no result given.

SMILES	Yeast superoxide	PfG6PD inh	APOBEC3G inh	M18AAP inhibitor	A3A deaminase	CR mimetic CP	DHE counter
CCn1c(SCC(=O)Nc2ccc(OC)c(OC)c2)nnc1-c1cccs1	96.6	-8.8	-6.5	0.8	-3.0	118.5	105.4
Oc1ccc(Br)cc1/C=N/Nc1ncc(-c2ccccc2)cn1	87.9	-0.3	-8.3	-10.7	1.6	x	x
COc1ccccc1Oc1ccc2c(c1)C(=O)N(CC(=O)O)C2=O	40.1*	-28.0	-5.0	6.2	-4.9	102.1	91.1
COc1ccc(C2=CC(=O)N(Nc3ccccc3)C2=O)cc1	77.9	14.5	-8.0	19.8	-5.4	x	x
CCOC(=O)C/C(C)=N/NC(=O)c1cccs1	62.9*	-3.8	-3.3	-9.1	-0.7	112.5	99.2
COc1ccccc1C(=O)COC(=O)C1(C)CC1(Cl)Cl (stereo unspecified)	112.4	15.8	-4.7	x	-3.5	x	x
c1ccc2nc3ccccc3nc2c1	63.5*	5.4	0.2	-0.5	2.7	67.4	93.5
c1ccc2oc(-c3nn4c(Cn5cnc6ccccc65)nnc4s3)cc2c1	107.7	15.4	-3.7	x	1.0	x	x
CC(C)n1c(=O)c2c(O)cc(=O)oc2c2ccccc21	71.4	-3.5	11.3	-3.1	5.1	87.0	97.7
CCN(Cc1ccccc1)S(=O)(=O)c1ccc(C(=O)Nc2nnc(C)o2)cc1	82.2	-24.1	5.8	-2.1	-0.5	87.0	99.9
COc1cc(NC(=O)CSc2nnc3n2C(C)(C)Cc2ccccc2-3)cc(OC)c1	65.0*	-8.6	-5.9	-7.6	-1.4	101.5	106.6
CN(CCO)S(=O)(=O)c1ccc2c(c1)C(=NN)c1cc(S(=O)(=O)N(C)CCO)ccc1-2	65.1*	-10.2	-3.7	4.9	1.8	89.2	101.0
Cc1ccc(NC(=O)CSc2nc3[nH]ncc3c(=O)[nH]2)c(C)c1	90.7	-12.4	-2.1	24.2	-1.3	x	x
CCOC(=O)CC1C(=O)NCCN1S(=O)(=O)c1ccc(F)cc1 (stereo unspecified)	82.7	8.0	-7.2	-0.2	-3.3	x	x
COc1ccc(/C=N/N2C(=O)CSC2=S)cc1Br	96.7	-4.4	-14.7	x	-0.7	x	x
O=C(Cc1ccccc1)NCc1ccncc1	57.5*	-2.6	-16.1	3.0	0.0	102.2	97.1
CCc1ccc(NC(=O)CSc2nnc(-c3ccco3)o2)cc1	65.0*	26.1	2.6	-0.1	3.4	87.7	91.8
CC1CC(C)CN(C(=O)C(C)N2CCN(S(=O)(=O)c3ccc(Br)s3)CC2)C1 (stereo unspecified)	101.1	13.3	-4.7	x	0.9	x	x
Cc1ccccc1N1CCN(Cc2ccc([N+](=O)[O-])o2)CC1	103.7	-1.3	-3.4	3.5	-3.4	x	x
COc1cc(C)c(Cl)cc1S(=O)(=O)N1CCCC1	100.5	-0.2	-0.9	0.3	6.0	102.6	90.0
Cc1ccc(S(=O)(=O)CC(=O)c2cc(C)c(O)c(C)c2)cc1	95.3	-16.4	-5.8	-0.1	-2.1	x	x
COC(=O)c1sccc1S(=O)(=O)Nc1ccc(S(N)(=O)=O)cc1	99.0	-8.2	-10.5	0.8	-4.0	x	x
Cc1cc(C)n2nc(-c3ccc(Cl)cc3)cc2n1	104.6	20.2	-4.9	0.0	0.5	99.3	101.2
Cc1ccc(NC2=C/C(=N/S(=O)(=O)c3cccs3)c3ccccc3C2=O)cc1C	101.7	-2.9	x	-5.2	x	x	x
CC1CC(C)CN(C(=O)COC(=O)c2ccc(S(=O)(=O)N(C)c3ccccc3)cc2)C1 (stereo unspecified)	82.2	22.4	-5.0	x	-0.5	x	x
SMILES	Yeast superoxide	PfG6PD inh	APOBEC3G inh	M18AAP inhibitor	A3A deaminase	CR mimetic CP	DHE counter
COc1ccc(-c2ccc(=O)n(Cc3cccc(Cl)c3)n2)cc1	54.6*	8.5	-8.3	-0.5	-0.4	89.8	88.6
CS(=O)(=O)N(CC(=O)NCc1cccnc1)Cc1ccc(Cl)cc1	100.1	7.1	-6.4	3.4	-0.3	x	x
COc1ccc(/C=N/Nc2nc3ccccc3c(=O)n2-c2ccccc2)cc1OC	89.2	14.8	-1.6	7.7	0.8	x	x
CCn1c(=O)c2c(O)cc(=O)oc2c2ccccc21	47.9*	-3.9	3.2	-2.4	0.2	81.8	101.3
Cc1ccc(NC2=NCCC2)cc1Cl	64.9*	12.4	-1.1	-1.1	-2.3	91.4	99.8
CCc1ccc2c(c1)C(C)=CC(C)(C)N2	95.5	6.6	-1.5	0.8	0.9	x	x
CCC(C)(C)c1ccc(OCCCC[n+]2ccccc2)c(C(C)(C)CC)c1	81.1	x	-5.5	3.9	-1.6	93.8	92.7
O=C(COC(=O)CNC(=O)c1cccc(OC(F)F)c1)NNC(=O)c1ccccc1	89.7	3.7	-6.7	x	-1.5	x	x
CN(C)CCC(O)(c1ccccc1)c1ccccc1Cl (stereo unspecified)	x	8.6	x	x	x	x	x
CCCn1nc(NC(=O)c2ccccn2)c2cc3cc(C)ccc3nc21	125.8	3.4	-4.5	16.4	-1.7	x	x
CCCCCc1ccc(OCCCC[n+]2ccccc2)c(CCCCC)c1	89.3	16.4	1.1	-3.8	0.6	88.0	96.7
Cc1ncsc1C(=O)Nc1nc2c(s1)CCCC2	100.6	-1.0	-5.0	1.7	-0.6	x	x
Cc1cc(-c2ccc(Br)cc2)n2nc(C)cc2n1	x	0.1	x	x	x	x	x
CCn1c2ccccc2c2cc([N+](=O)[O-])ccc21	98.3	10.2	-5.7	2.6	-3.0	99.0	92.6
CC(C)Cn1nc(C(=O)NCc2ccccc2CN2CCCC2)c2ccccc2c1=O	106.6	0.3	5.0	x	4.4	x	x
N=c1c(S(=O)(=O)c2ccccc2)cc2c(=O)n3ccccc3nc2n1C1CCCCC1	x	14.3	x	x	x	x	x
CCc1ccc(CNC(=O)C2CCN(S(=O)(=O)N3CCCCC3)CC2)cc1	x	0.1	x	x	x	x	x
CN(c1ccc(C(=O)O)cc1)S(=O)(=O)c1ccccc1	101.8	-7.8	2.1	4.8	1.5	113.8	106.4
COc1ccc(N2C3=C(CC4=C2CC(C)(C)CC4=O)C(=O)CC(C)(C)C3)cc1	101.6	11.1	21.0	6.4	-4.4	x	x
CC1CCN(Cc2cc(=O)oc3ccc4ccccc4c23)CC1	98.9	1.3	-9.2	-7.3	-1.1	x	x
Cn1c(N)c(NC(=S)NC2CCCCC2)c(=O)n(C)c1=O	x	-6.2	x	x	x	x	x
COc1ccccc1NC(=O)N(C)C[C@@H]1OCc2cnnn2CCCC(=O)N([C@H](C)CO)C[C@H]1C	x	1.7	x	x	x	x	x
CCCCCc1ccc(OCCCC[n+]2cccc(C)c2)c(CCCCC)c1	100.2	3.6	-1.1	4.0	2.0	104.9	89.0
COc1cc(NC(=O)CCC(=O)N2CCN(S(=O)(=O)c3ccc(C)cc3)CC2)cc(OC)c1	x	-10.0	x	x	x	x	x
CCOC(=O)C1=C(COc2ccccc2)NC(=O)NC1c1ccc(Cl)cc1 (stereo unspecified)	95.3	14.9	-7.6	1.0	-3.1	x	x

Assay outcomes as filed in PubChem BioAssay.
